Reference: PubChem BioAssay AID652031 (The Scripps Research Institute Molecular Screening Center, 2013)
Hit rate of the full screen: of about 16,000 compounds, about 70 (0.4%) were called active. Many of the other results were omitted from the sample, so actives are more common in it than they were. Unmarked numbers belong to inactive results. Rule as the data show it: active = inhibition above about 50%; inactive = the rest.

Target: Kappa-type opioid receptor (Homo sapiens) (UniProt P41145)
Assay: antagonists of human kappa opioid receptor OPRK1, Maybridge library (AID 652031)
Conditions: OPRK1 cells, antagonist mode, fluorescence readout; at 9 µM; stronger effect = higher value

Kappa-type opioid receptor (Homo sapiens), sequence (P41145 whole entry, looked up): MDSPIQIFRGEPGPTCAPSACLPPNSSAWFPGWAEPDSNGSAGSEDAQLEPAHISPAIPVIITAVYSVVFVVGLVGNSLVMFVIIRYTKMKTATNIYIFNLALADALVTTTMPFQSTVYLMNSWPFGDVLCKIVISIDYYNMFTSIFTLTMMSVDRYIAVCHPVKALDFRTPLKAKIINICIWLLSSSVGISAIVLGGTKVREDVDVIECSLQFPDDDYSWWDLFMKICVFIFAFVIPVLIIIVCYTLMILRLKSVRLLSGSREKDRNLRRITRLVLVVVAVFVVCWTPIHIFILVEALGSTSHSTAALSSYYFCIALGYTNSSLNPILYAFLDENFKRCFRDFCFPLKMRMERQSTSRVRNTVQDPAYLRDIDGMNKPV

SMILES | inhibition
N#Cc1ccc(OS(=O)(=O)c2cc(C(F)(F)F)cc(C(F)(F)F)c2)cc1 | -5.9%
O=c1oc2ccc(Cl)cc2cc1-c1ccc([N+](=O)[O-])cc1 | -18.5%
Cn1nc(C(C)(C)C)c(NC(=O)c2sccc2Cl)c1C(C)(C)C | -1.9%
C/C(=N\NC(=S)Nc1cccc(F)c1)c1ccco1 | 14.4%
CCOc1c(N2CCCCC2)c(=O)c1=O | 13.6%
COc1cc(OC)nc(/N=C/c2nc(-c3ccccc3)oc2O)n1 | 5.7%
COc1ccc(/C(C)=N/Nc2c([N+](=O)[O-])cc(C(F)(F)F)cc2[N+](=O)[O-])cc1CC#N | -23.7%
O=C(N/N=C/c1cccs1)C(=O)Nc1ccc(Cl)c(Cl)c1 | -4.8%
O=c1cc(-c2ccccc2)cc(-c2ccccc2)o1 | -11.3%
CC(C)S(=O)(=O)c1cscc1N/C=C(/C#N)C(=O)C1CC1 | 14.8%
O=c1oc(/C=C/c2ccccc2)nc2ccccc12 | -41.1%
O=C(O)CCC(=O)Nc1ccc2c(c1)OCCCO2 | 8.3%
CC(N)=NCCc1ccncc1 | -6%
CCOC(=O)CN1C(=O)/C(=C\c2ccc(C)o2)N=C1c1ccccc1 | 3.1%
Cc1cc(NC(=O)c2cc(-c3ccccc3)c(C(F)(F)F)s2)no1 | -1.6%
Cc1ccc(/C=c2\sc3nc4ccccc4n3c2=O)o1 | 53.6% (active)
CC1(C)CC(=O)C(N=Nc2c(F)cccc2F)=C(O)C1 | -7.3%
O=C(Nc1ccc(OCc2ccccc2)cc1)Nc1ccc2c(c1)C(=O)OC2 | -8.9%
O=C(c1ccccc1I)c1c[nH]c2ccccc12 | 2.4%
COc1cccc2cc(C(=O)O)oc12 | 19.9%
O=C1CCC(=O)N(c2ccccc2)N1 | 14.7%
COc1ccc(OC(=O)/C=C/c2sc3ccccc3c2C)cc1 | 8.8%
CC(OC(=O)c1cccc(Cl)c1)c1ccc[n+](C)c1 (configuration not stated) | 1.5%
Cc1nc2c(ncn2-c2ccccc2)c(=O)n1NC(=O)CN1CCCC1 | 1.8%
O=C(CSC1=NCCc2ccccc21)Nc1ccc(F)cc1F | -6.1%
CCCS(=O)(=O)c1csc(C(=O)OC)c1N/N=C/c1cccs1 | -24.1%

SMILES | inhibition
N/C(=N\OC(=O)c1cccc(Cl)c1)c1ccc2nonc2c1 | 3%
CCOC(=O)C(NC(=O)c1ccco1)(Nc1cc(C)ccn1)C(F)(F)F (configuration not stated) | -1.7%
CCSC(=O)NCc1ccccc1 | -12.7%
CCN(CCN1C(=O)CCC1=O)c1cccc(NC(C)=O)c1 | -3.7%
CCCCCCCN=C(C)c1ccccc1O | -21.6%
CC(C)(C)C(=O)Nc1c(Br)c(C2CC2)nn1-c1ccccc1 | 4.1%
CC(=O)Nc1ccc(/C(N)=N/O)cc1 | 9.1%
O=[N+]([O-])c1cc(C(F)(F)F)ccc1OCCO | 6.7%
Cc1ccc(C(=O)N2CCN(c3cccc4[nH]ccc34)CC2)cc1 | 2.5%
CC(CC(=O)O)Oc1ccc(Cl)cc1[N+](=O)[O-] (configuration not stated) | -0.1%
O=c1oc2c3ccccc3c3oc(=O)sc3c2s1 | 13.6%
N#C/C(=C\C=C\c1ccccc1)c1nc2ccccc2[nH]1 | 13.4%
CSc1cccc(NC(=O)C(=O)NCCc2ccccn2)c1 | 17.5%
CSc1sc(C(N)=O)cc1C#N | 6.9%
O=C(NNC(=S)Nc1ccc(S(=O)(=O)N2CCCCC2)cc1)c1ccncc1 | 6%
N#C/C(=C\c1sccc1Oc1ccccc1)S(=O)(=O)c1ccc(C(F)(F)F)cn1 | -9.5%
N#Cc1cc([N+](=O)[O-])c(N2CCCC2)cc1N1CCCC1 | -4.1%
O=c1[nH]c2cc(Cl)c(Cl)cc2n1-c1ccncc1 | -14.5%
Clc1ccc(CO/N=C/c2nc3ccccc3s2)cc1 | 16.1%
O=C(O)c1nccnc1C(=O)NCCSCc1c(F)cccc1Cl | 2.6%
O=C(CSc1nnc(-c2ccncc2)n1Cc1ccccc1)Nc1nnc(-c2ccco2)s1 | 2.3%
CCOC(=O)CNC(=O)c1ccc(-c2cccc([N+](=O)[O-])c2)o1 | 9.9%
O=C(O)CCC(=O)Nc1ccccc1 | 9.6%
CCOC(=O)N1CCN(CC(O)COc2ccc(OC(F)(F)F)cc2)CC1 (configuration not stated) | 3.6%
O=C(OCc1ccco1)c1cnc(Nc2ccc(OC(F)(F)F)cc2)nc1C(F)(F)F | 17.4%
Cc1c(C)c(C)c(CSC(=N)CC#N)c(C)c1C | -7.6%

SMILES | inhibition
O=c1cc(-c2ccccc2)sc2ccc(Cl)cc12 | -5.7%
CN(C(=O)Nc1ccc(Cl)cc1)n1cnc2ccccc2c1=O | -1.9%
Cn1cccc1CNC(=O)c1cc(F)cc2c1OCOC2 | 11.7%
O=C(Nc1ccccc1)N1CCN(Cc2ccccc2)CC1 | 8.5%
CC(=O)OCC(=O)[C@@]1(O)[C@H](C)CC2C3CCC4=CC(=O)C=CC4(C)C3=CCC21C (some centres not stated) | 0.2%
OC(CNCc1ccc2c(c1)OCO2)COc1ccccc1 (configuration not stated) | -20.1%
CN(C)NC(=O)c1csnc1-c1c(Cl)cccc1Cl | 36.6%
CN(C)c1cccc2c1c(NC(=O)Nc1ccc(OCc3ccccc3)cc1)nn2C | 60.6% (active)
CC(=O)c1nnc2cc(C)nn2c1C | 28.9%
CC(=O)OCc1ccc(COC(C)=O)c(OC(C)=O)c1OC(C)=O | -15.9%
O=C(CCc1ccc(O)cc1)N/N=C/c1cc(Cl)cc(Cl)c1O | 6.4%
c1ccc(C2=NCCN=C2c2ccccc2)cc1 | -1.9%
CN(n1cnc2ccccc2c1=O)S(=O)(=O)c1cc(Cl)sc1Cl | 4.5%
COC(=O)c1ccccc1N(C)C(=O)c1cc(OC)c(OC)c(OC)c1 | 2.6%
O=C1CCCCC(=O)c2ccccc2N1 | 7.1%
O=C(NCc1cccnc1)c1ccccc1NC(=O)c1c(F)cccc1F | -15.7%
CNC(=O)c1ccccc1I | -1.2%
FC(F)(F)c1cnc(NN=C2CCSCC2)c(Cl)c1 | -7.6%
O=C(CSc1nnc(-c2ccncc2)o1)N1CCc2ccccc21 | -5.6%
COc1ccc(COCC(O)CN2CCN(c3ccc(C(F)(F)F)cn3)CC2)cc1 (configuration not stated) | -10.5%
O=C(O)CC1(CC(=O)Nc2ccccc2-n2cccn2)CCCCC1 | 6.9%
O=C(c1ccc(F)cc1)C1CCN(Cc2cn[nH]c2-c2ccccc2)CC1 | -2.9%
N/C(=N/OC(=O)NC(=O)c1c(Cl)cccc1Cl)c1ccc(F)cc1F | -5.4%
NC(=O)C1CCN(CC(O)COc2ccc(Cl)c(Cl)c2)CC1 (configuration not stated) | -8.2%
c1ccc(-c2nsc(N3CCNCC3)n2)cc1 | 1.1%
Cc1nc(-n2cccc2)sc1C(=O)N/N=C/c1ccccc1Cl | 33.9%

SMILES | inhibition
O=C(NC(=O)C1CCN(c2ncccc2[N+](=O)[O-])CC1)Nc1ccc(Cl)cc1 | -2%
CCCN(CCC)S(=O)(=O)c1ccc(C(=O)NNC(=O)c2cc(OC)c(OC)c(OC)c2)cc1 | -2.1%
CSc1nc(-n2nc(C)cc2C)nc(-c2ccco2)c1C#N | -17.5%
O=C(CSc1nc2ccccc2o1)N1CCC(n2cccc2)CC1 | 1.7%
N#CCc1ccc(OC(=O)c2cccnc2)cc1 | -6.4%
COc1ccccc1N1CCN(C/C(N)=N/O)CC1 | -2.8%
CC(C)n1c(SCC(=O)c2cccc([N+](=O)[O-])c2)nc2cc(C(F)(F)F)ccc21 | -1.6%
COc1ccc2c(OC(C)=O)coc2c1 | -6.7%
Cn1cc(C(=O)Nc2ccc(F)c(Cl)c2)c(N)n1 | 20.6%
O=c1o[nH]c(-c2ccccc2)c1N=Nc1c(F)cccc1Cl | 4.9%
O=C(Cn1nnc2ccccc21)NCCSCc1ccco1 | 6.7%
COc1c(/C(N)=N/O)cc(C)c2c1CCC2 | -7.6%
Cc1oc(-c2ccc(Cl)cc2)cc1C(=O)O/N=C(\N)Cc1nc2cccnc2n1C1CC1 | -10.9%
CSc1nnc(-c2ccc(C(F)(F)F)cn2)o1 | -0.1%
CCCN(CCC)S(=O)(=O)c1ccc(C(=O)Oc2c(C)cccc2OC)cc1 | -3.1%
O=C(Nc1ccccc1C(=O)NC1CCSC1)c1cccc(Cl)c1 (configuration not stated) | -15%
CSc1nc(N/C=C(\C#N)C(=O)c2cccs2)n2nc(C)cc2n1 | 9.3%
CCOC(=O)c1c(C)csc1NC(=O)CC(=O)C(F)(F)F | -3%
CC(C)(C)C(=O)NNC(=O)c1ccc(Oc2ccc(C3SCCS3)cc2)o1 | 30.1%
O=C(Nc1ccc(I)cc1Cl)C(=S)NCc1cccs1 | -3.3%
CO/N=C(/C)c1ccc2c(c1)CCO2 | 10.8%
O=C(NNC(=S)Nc1ccccc1Cl)c1ccc(OC(F)(F)F)cc1 | 19.8%
CC(C)(C)c1cc(C(=O)/C=C2/NC(=O)CS2)no1 | 6.7%
Cc1ccc(NC(C(=O)O)c2ccccc2)cc1 (configuration not stated) | -11.7%
